Experimental data published in PubChem BioAssay (EPA / NIEHS).
Several values for one entry are separate records, joined by “and”; a condition that tells them apart may be missing. Equal values may be shown once. The source holds several records for some structures; these can differ, active in one and inactive in another. Activity calls are given as the source filed them. Rule for the calls: active = hit-call score of the fitted dose curve at least 0.9, where 1 is the maximum; inactive = score below 0.9.

Legend:
[1] = target: Bile acid receptor (Homo sapiens) (UniProt Q96RI1); test: ATG_IR1_CIS: Attagene CIS-FACTORIAL HepG2 Assay for human Nuclear Receptor Subfamily 1 Group H Member 4 (NR1H4), IR1 submotif (AID 2282946); settings: IR1 reporter transcription, actives raise or lower the signal
Procedure, shortened: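 Cells (human HepG2) carry transiently transfected cis-promoter reporter transcription units. Compounds are incubated 24 h, total RNA is reverse-transcribed and amplified, and labelled fragments are resolved by capillary electrophoresis. Curves use DMSO as baseline.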

[2] = ATG_ISRE_CIS: Attagene CIS-FACTORIAL HepG2 Assay for human Interferon Regulatory Factor 1 (IRF1) binding to an Interferon-Stimulated Response Element (ISRE) (AID 2282948); settings: HepG2 ISRE cis-reporter (Attagene), mRNA transcription readout; actives raise or lower the signal
Procedure, shortened: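 Cell-based cis-reporter assay; HepG2; 24 h exposure; reporter mRNA by RT-PCR plus capillary electrophoresis fluorescence; activity in either direction scored relative to DMSO.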

[3] = ATG_M_06_CIS: Attagene CIS-FACTORIAL HepG2 Assay for M06 Transcription Factor (Internal Marker) (AID 2282950); settings: HepG2 Attagene CIS-FACTORIAL M06 internal marker reporter; actives raise or lower the signal
Procedure, shortened: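 Terse: HepG2, transient MRTU transfection (FuGene 6), 24 h dosing; total RNA, oligo(dT) RT, PCR, FAM label, HpaI cut, capillary electrophoresis; bidirectional fit vs DMSO baseline; background-control endpoint.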

[4] = target: Hypoxia-inducible factor 1-alpha (Homo sapiens) (UniProt Q16665); test: ATG_HIF1a_CIS: Attagene CIS-FACTORIAL HepG2 Assay for human Hypoxia Inducible Factor 1 (HIF1A) (AID 2282951); settings: HepG2 Attagene cis-factorial HIF1a reporter transcription; actives raise or lower the signal
Procedure, shortened: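 HepG2, transient cis-reporter library, 24 h dosing. RNA → RT (oligo dT) → PCR → 6-FAM primer extension → HpaI → CE. Bidirectional curve fit vs DMSO.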

[5] = target: Hepatocyte nuclear factor 6 (Homo sapiens) (UniProt Q9UBC0); test: ATG_HNF6_CIS: Attagene CIS-FACTORIAL HepG2 Assay for human Hepatocyte Nuclear Factor 6 (HNF6) (AID 2282952); settings: HepG2 Attagene cis-factorial HNF6 reporter transcription; actives raise or lower the signal
Procedure, shortened: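 HepG2 cells transiently transfected with cis-element-driven multiple reporter transcription units, dosed 24 h; reporter mRNA quantified by RT-PCR, FAM primer extension, HpaI digestion and capillary electrophoresis; bidirectional fit versus DMSO baseline.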

[6] = target: Heat shock factor protein 1 (Homo sapiens) (UniProt Q00613); test: ATG_HSE_CIS: Attagene CIS-FACTORIAL HepG2 Assay for human Heat Shock Transcription Factor 1 (HSE) (AID 2282953); settings: HepG2 HSE cis-reporter, Attagene RNA transcription; actives raise or lower the signal
Procedure, shortened: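 Read-out: fluorescence of reporter-specific RT-PCR fragments separated by capillary electrophoresis. HepG2 carrying transfected cis-element reporter units; 24 h dosing; activity fitted in both directions relative to DMSO baseline.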

[7] = ATG_MRE_CIS: Attagene CIS-FACTORIAL HepG2 Assay for human Metal Responsive Element (MRE) (AID 2282954); settings: HepG2 MRE cis-reporter transcription, Attagene multiplex; actives raise or lower the signal
Procedure, shortened: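 Transient MRTU transfection of HepG2 (FuGene 6); 24 h dosing; total RNA → oligo(dT) RT, PCR, 6-FAM primer extension, HpaI cut, CE. Bidirectional fit vs DMSO.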

[8] = ATG_PBREM_CIS: Attagene CIS-FACTORIAL HepG2 Assay for human Phenobarbital-responsive Enhancer Module (PBREM) (AID 2282955); settings: HepG2 PBREM cis-reporter, Attagene multiplexed transcription; actives raise or lower the signal
Procedure, shortened: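 HepG2, transient MRTU transfection, 24 h dosing; RNA → oligo(dT) RT → PCR → 6-FAM extension → HpaI → CE. Bidirectional fit vs DMSO.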

[9] = target: Paired box protein Pax-6 (Homo sapiens) (UniProt P26367); test: ATG_Pax6_CIS: Attagene CIS-FACTORIAL HepG2 Assay for human Paired Box 6 (PAX6) (AID 2282956); settings: HepG2 CIS-FACTORIAL PAX6 reporter transcription, RNA readout; actives raise or lower the signal
Procedure, shortened: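 Multiplexed cis-reporter HepG2 system; 24 h treatment; reporter mRNA read by RT-PCR/CE fluorescence; bidirectional fit vs DMSO.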

[10] = ATG_PXRE_CIS: Attagene CIS-FACTORIAL HepG2 Assay for human Pregnane X Receptor Element (PXRE) (AID 2282957); settings: HepG2 Attagene CIS-FACTORIAL PXRE reporter, mRNA; actives raise or lower the signal
Procedure, shortened: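 HepG2 cells transiently transfected with cis-regulated multiple reporter transcription units; endogenous factor activity measured as reporter mRNA 24 h after dosing. RT-PCR, fluorescent primer extension, HpaI digestion, capillary electrophoresis; bidirectional fit versus DMSO baseline.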

[11] = ATG_PPRE_CIS: Attagene CIS-FACTORIAL HepG2 Assay for human Peroxisome Proliferator-activated Response Element (PPRE) (AID 2282958); settings: HepG2 PPRE cis-element reporter, Attagene transcription factor profiling; actives raise or lower the signal
Procedure, shortened: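 Transcript-level reporter induction in transfected HepG2 cells after 24 h chemical exposure, quantified by fluorescence from RT-PCR products separated by capillary electrophoresis.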

[12] = ATG_RORE_CIS: Attagene CIS-FACTORIAL HepG2 Assay for human RAR-related Orphan Receptor Element (RORE) (AID 2282959); settings: HepG2 Attagene cis-factorial RORE reporter, mRNA; actives raise or lower the signal
Procedure, shortened: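 Multiplexed reporter assay measuring mRNA induction from a cis promoter element in transiently transfected HepG2 cells after 24 h treatment. Detection via RT-PCR and capillary electrophoresis fluorescence; DMSO serves as baseline.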

[13] = target: Transcription factor Sp1 (Homo sapiens) (UniProt P08047); test: ATG_Sp1_CIS: Attagene CIS-FACTORIAL HepG2 Assay for human Specificity Protein 1 (Sp1) (AID 2282961); settings: HepG2 Sp1 cis-reporter transcription, actives raise or lower the signal
Procedure, shortened: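 Measures mRNA induction of an Sp1-linked reporter in HepG2 cells 24 h post-dosing. Multiplexed reporters read by RT-PCR and capillary electrophoresis; DMSO serves as negative control and baseline.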

[14] = ATG_SREBP_CIS: Attagene CIS-FACTORIAL HepG2 Assay for human Sterol Regulatory Element Binding (SREBP) (AID 2282962); settings: HepG2 Attagene cis-factorial SREBP reporter, mRNA; actives raise or lower the signal
Procedure, shortened: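 mRNA induction of transfected cis-promoter reporters in HepG2 cells, 24 h post-dose. Detection: RT-PCR with 6-FAM-labelled products, HpaI digest, capillary electrophoresis. DMSO served as negative control and baseline.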

[15] = target: Signal transducer and activator of transcription 3 (Homo sapiens) (UniProt P40763); test: ATG_STAT3_CIS: Attagene CIS-FACTORIAL HepG2 Assay for human Signal Transducer and Activator of Transcription 3 (STAT3) (AID 2282963); settings: HepG2, Attagene cis-factorial STAT3 reporter transcription; actives raise or lower the signal
Procedure, shortened: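 Endogenous STAT3-responsive cis-element activity was read in transiently transfected HepG2 cells after 24 h treatment. Reporter transcripts were quantified via RT-PCR and capillary electrophoresis, with DMSO as negative control and bidirectional curve fitting.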

[16] = ATG_TCF_b_cat_CIS: Attagene CIS-FACTORIAL HepG2 Assay for human T-Cell-Factor with beta-catenin (TCF/b-cat) (AID 2282965); settings: HepG2 TCF/beta-catenin cis-reporter transcription, actives raise or lower the signal
Procedure, shortened: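 Endogenous transcription factor activity is captured through cis-promoter reporter constructs transiently introduced into human HepG2 liver cells. Induced reporter mRNA is measured after 24 h and fitted bidirectionally relative to DMSO.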

[17] = ATG_M_32_CIS: Attagene CIS-FACTORIAL HepG2 Assay for M32 Transcription Factor (Internal Marker) (AID 2282949); settings: HepG2 Attagene cis-factorial M32 reporter, mRNA; actives raise or lower the signal;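 note: background control marker of the multiplexed CIS panel rather than a real target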
Procedure, shortened: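 HepG2 cells transiently transfected with multiplexed cis-regulated reporter units, dosed 24 h. Reporter mRNA quantified by RT-PCR, 6-FAM labelling, HpaI digestion and capillary electrophoresis; bidirectional fit vs DMSO.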

[18] = ATG_Sox_CIS: Attagene CIS-FACTORIAL HepG2 Assay for human SRY-box transcription factor (SOX) (AID 2282960); settings: HepG2 Attagene cis-factorial SOX reporter, mRNA; actives raise or lower the signal
Procedure, shortened: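 Cells were transfected with reporter constructs under cis-regulatory promoters, then exposed to chemicals for 24 h. Reporter transcripts were quantified by fluorescence after RT-PCR and capillary electrophoresis; activity was fitted in both directions against DMSO.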

[19] = ATG_TA_CIS: Attagene CIS-FACTORIAL HepG2 Assay for human TA Basal Promoter (AID 2282964); settings: HepG2 Attagene CIS-factorial TA basal promoter reporter; actives raise or lower the signal
Procedure, shortened: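 Transfected HepG2, 24 h compound exposure; RNA → RT-PCR → FAM primer extension → HpaI cut → CE fluorescence. Gain/loss-of-signal fitted against DMSO negative control. Background-control readout.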

Measured: AC50

Chain of Hypoxia-inducible factor 1-alpha (Homo sapiens) (Q16665 whole entry, looked up): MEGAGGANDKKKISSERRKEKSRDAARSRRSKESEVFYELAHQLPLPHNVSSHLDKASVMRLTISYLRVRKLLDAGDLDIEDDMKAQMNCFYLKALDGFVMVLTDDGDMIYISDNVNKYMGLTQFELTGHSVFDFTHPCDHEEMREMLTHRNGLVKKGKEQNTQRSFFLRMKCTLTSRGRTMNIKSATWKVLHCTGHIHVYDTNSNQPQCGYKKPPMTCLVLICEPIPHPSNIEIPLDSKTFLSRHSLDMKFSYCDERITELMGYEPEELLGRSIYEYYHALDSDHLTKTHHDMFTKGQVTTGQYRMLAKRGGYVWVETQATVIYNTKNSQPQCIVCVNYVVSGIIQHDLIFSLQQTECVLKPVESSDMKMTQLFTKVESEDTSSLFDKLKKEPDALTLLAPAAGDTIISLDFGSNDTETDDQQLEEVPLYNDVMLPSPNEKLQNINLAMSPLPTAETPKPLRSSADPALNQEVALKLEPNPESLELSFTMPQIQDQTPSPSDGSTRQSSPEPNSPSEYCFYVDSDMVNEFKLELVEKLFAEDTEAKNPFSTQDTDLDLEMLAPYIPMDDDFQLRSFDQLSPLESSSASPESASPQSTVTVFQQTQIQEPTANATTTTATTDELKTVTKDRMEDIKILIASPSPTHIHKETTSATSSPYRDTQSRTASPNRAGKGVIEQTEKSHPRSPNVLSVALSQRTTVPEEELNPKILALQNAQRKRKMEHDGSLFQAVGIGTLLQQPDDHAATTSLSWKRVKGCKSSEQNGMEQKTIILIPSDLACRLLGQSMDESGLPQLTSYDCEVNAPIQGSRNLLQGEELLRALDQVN
Chain of Heat shock factor protein 1 (Homo sapiens) (Q00613 whole entry, looked up, the tested form may be a part): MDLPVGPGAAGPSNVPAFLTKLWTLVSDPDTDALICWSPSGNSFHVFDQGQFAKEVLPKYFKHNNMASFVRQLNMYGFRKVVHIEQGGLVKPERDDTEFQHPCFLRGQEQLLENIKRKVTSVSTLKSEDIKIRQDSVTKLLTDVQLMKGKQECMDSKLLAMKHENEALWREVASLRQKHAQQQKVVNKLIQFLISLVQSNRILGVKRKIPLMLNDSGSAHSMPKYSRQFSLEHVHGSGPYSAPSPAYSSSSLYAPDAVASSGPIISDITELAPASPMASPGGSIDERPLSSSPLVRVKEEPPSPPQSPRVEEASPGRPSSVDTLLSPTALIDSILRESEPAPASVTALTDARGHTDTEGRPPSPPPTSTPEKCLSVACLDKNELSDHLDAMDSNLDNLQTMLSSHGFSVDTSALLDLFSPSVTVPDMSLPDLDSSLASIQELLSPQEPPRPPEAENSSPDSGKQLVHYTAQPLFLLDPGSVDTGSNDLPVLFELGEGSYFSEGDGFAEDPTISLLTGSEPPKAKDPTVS
Chain of Signal transducer and activator of transcription 3 (Homo sapiens) (P40763 whole entry, looked up): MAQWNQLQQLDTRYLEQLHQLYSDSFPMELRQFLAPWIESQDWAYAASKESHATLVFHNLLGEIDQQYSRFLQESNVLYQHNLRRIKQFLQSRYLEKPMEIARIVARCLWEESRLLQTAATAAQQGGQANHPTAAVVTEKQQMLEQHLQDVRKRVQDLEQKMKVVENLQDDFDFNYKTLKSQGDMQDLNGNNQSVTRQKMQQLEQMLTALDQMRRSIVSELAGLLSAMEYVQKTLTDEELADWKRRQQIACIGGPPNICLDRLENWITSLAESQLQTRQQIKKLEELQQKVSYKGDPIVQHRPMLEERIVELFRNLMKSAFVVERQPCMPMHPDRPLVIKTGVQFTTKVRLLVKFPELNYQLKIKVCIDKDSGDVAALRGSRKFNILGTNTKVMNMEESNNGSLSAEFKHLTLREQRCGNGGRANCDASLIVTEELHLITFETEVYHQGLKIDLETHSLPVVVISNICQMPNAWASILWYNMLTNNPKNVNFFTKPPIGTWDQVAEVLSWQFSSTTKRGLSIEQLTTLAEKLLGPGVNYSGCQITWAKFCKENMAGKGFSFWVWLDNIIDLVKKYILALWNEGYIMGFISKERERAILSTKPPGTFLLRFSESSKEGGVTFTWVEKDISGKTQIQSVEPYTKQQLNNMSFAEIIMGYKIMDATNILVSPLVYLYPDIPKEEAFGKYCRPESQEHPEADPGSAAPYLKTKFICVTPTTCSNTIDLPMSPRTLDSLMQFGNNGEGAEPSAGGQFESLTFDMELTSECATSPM
Chain of Bile acid receptor (Homo sapiens) (Q96RI1 whole entry, looked up, the tested form may be a part): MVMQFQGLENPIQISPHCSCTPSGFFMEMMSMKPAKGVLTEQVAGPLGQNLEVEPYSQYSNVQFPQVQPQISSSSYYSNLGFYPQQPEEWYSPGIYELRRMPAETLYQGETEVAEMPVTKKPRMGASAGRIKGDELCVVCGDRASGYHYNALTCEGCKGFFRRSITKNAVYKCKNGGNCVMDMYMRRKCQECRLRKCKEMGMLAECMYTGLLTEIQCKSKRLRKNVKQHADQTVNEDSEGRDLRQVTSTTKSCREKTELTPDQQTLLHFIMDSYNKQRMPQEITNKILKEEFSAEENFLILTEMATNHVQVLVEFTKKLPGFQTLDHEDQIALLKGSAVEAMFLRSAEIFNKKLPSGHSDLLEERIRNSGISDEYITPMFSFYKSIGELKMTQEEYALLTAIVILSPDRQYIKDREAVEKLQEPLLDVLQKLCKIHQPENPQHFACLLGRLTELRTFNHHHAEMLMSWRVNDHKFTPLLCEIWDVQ
Chain of Paired box protein Pax-6 (Homo sapiens) (P26367 whole entry, looked up): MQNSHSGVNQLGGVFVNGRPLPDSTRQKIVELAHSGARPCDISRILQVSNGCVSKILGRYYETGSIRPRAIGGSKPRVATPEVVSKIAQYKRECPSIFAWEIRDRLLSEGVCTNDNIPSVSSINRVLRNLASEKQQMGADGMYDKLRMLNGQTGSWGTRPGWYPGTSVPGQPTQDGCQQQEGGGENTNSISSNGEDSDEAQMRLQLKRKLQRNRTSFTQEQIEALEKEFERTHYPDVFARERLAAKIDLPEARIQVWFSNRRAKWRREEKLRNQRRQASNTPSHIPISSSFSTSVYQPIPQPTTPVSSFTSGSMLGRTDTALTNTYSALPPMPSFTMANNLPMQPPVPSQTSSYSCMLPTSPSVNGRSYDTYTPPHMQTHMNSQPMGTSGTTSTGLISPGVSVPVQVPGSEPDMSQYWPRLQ
Chain of Hepatocyte nuclear factor 6 (Homo sapiens) (Q9UBC0 whole entry, looked up): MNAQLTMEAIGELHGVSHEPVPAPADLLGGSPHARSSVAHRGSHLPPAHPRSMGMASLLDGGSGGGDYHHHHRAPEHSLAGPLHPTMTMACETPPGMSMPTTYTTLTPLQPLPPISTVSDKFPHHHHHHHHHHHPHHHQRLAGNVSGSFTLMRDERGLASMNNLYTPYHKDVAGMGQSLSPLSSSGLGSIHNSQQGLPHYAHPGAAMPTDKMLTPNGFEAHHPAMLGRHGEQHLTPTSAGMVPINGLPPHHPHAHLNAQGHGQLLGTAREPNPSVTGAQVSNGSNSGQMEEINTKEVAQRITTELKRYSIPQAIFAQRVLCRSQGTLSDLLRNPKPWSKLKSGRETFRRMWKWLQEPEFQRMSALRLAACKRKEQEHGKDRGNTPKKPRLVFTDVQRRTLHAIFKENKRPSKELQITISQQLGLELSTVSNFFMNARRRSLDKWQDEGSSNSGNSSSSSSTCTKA
Chain of Transcription factor Sp1 (Homo sapiens) (P08047 whole entry, looked up): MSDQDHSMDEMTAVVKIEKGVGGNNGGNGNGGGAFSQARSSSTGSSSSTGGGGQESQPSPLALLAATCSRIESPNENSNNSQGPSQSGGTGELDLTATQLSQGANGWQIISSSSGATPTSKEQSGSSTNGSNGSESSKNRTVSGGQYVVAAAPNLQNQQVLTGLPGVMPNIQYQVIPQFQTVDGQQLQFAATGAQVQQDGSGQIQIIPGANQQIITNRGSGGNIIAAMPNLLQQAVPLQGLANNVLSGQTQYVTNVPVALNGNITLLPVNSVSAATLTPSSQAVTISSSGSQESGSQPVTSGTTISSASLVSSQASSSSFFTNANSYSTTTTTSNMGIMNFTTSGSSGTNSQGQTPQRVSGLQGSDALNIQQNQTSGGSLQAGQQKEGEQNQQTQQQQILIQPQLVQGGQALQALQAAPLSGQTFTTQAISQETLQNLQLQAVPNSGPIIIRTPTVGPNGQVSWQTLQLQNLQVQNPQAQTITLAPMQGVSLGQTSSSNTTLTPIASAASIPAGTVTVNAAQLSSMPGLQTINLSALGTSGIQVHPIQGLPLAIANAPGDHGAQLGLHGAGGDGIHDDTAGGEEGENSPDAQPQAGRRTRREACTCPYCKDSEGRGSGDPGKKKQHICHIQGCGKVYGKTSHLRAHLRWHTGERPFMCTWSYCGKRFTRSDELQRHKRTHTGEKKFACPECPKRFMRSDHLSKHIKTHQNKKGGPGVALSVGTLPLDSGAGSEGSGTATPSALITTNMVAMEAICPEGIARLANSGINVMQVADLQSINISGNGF

CC(=O)[O][Hg][c]1ccccc1
active: [7] 5.86 µM | [10] 3.71 µM | [12] 3.71 µM | [13] 2.87 µM
not listed: [17] | [18] | [19]
inactive: all other assays above

C[C@@H](Oc1ccc(Cl)cc1Cl)C(=O)O
not listed: [8] | [11]
inactive: all other assays above

CC(=[OH+])/C=C(/C)[O-].CC(=[OH+])/C=C(/C)[O-].CC(=[OH+])/C=C(/C)[O-].[Fe]
not listed: [8] | [18]
inactive: all other assays above

CN(C)P(=O)(N(C)C)N(C)C
not listed: [8] | [19]
inactive: all other assays above

Cn1sc(Cl)cc1=O
active: [11] 100 µM
not listed: [7] | [8] | [16]
inactive: all other assays above

OCc1ccco1
not listed: [7] | [10]
inactive: all other assays above

O=[N+]([O-])c1c(Cl)c(Cl)cc(Cl)c1Cl
active: [10] 18.2 µM
not listed: [8] | [17]
inactive: all other assays above

C=CC(=O)OCCCCCC(C)C
active: [10] 69.5 µM
not listed: [8]
inactive: all other assays above

CCc1ccccc1C
not listed: [8]
inactive: all other assays above

CCOP(OCC)OCC
not listed: [11] | [17]
inactive: all other assays above

O=C(O)C(F)(F)C(F)(F)C(F)(F)C(F)(F)C(F)(F)C(F)(F)C(F)(F)C(F)(F)C(F)(F)C(F)(F)F
active: [2] 44.5 µM and 20.1 µM | [3] 76.2 µM | [4] 23.2 µM | [6] 14.9 µM | [8] 70.8 µM | [9] 30.8 µM | [10] 62 µM | [12] 24.2 µM | [16] 31.9 µM and 13.1 µM
inactive: [1] | [3] | [4] | [5] | [6] | [8] | [9] | [10] | [12] | [13] | [14] | [15]

C=CC(=O)N(C)C
not listed: [8] | [18]
inactive: all other assays above

Nc1cccc(Cl)c1
not listed: [6] | [8] | [13] | [19]
inactive: all other assays above

O=C1CCCN1
not listed: [13] | [17]
inactive: all other assays above
